# Experimental data as given in PubChem BioAssay AID435019 (Southern Research Specialized Biocontainment Screening …, 2010).
# In all, about 2,300 compounds went through this assay and about 1,200 (52%) were called active. No rule for the calls is given here. So high a share suggests a set chosen from earlier hits. The list shows a part of the results. Measured potencies and affinities stand elsewhere.
# Experiment: mammalian cell cytotoxicity, dose response, cytotoxicity control for M. tuberculosis inhibitor project (AID 435019);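 also: 0% = background wells and 100% = vehicle-treated cells; lower values mean fewer viable cells so more cytotoxicity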
# Conditions: cytotoxicity counter-screen; series mostly up to 40 µM; viability: at the top concentration
row,SMILES,viability
1,Cc1noc(C)c1COc1ccc(C(=O)OCC(=O)NC23CC4CC(CC(C4)C2)C3)cc1,92% (inactive)
2,O=Cc1ccc(-c2ccc(Cl)cc2Cl)[nH]1,89.3% (inactive)
3,O=C(N[C@H]1CCC(=O)N(CCSc2ccc(Br)cc2)CC1)OCc1ccccc1,81.7% (inactive)
4,CN(C(=O)COC(=O)c1sc2ccccc2c1Cl)C1CCCCC1,102% (inactive)
5,N#CCCN(C(=O)COC(=O)CCc1c[nH]c2ccccc12)c1ccc(F)cc1,98.1% (inactive)
6,COc1ccc(OC)c(C(=O)NC(CC(N)=O)c2ccc(NCc3ccc(F)c(F)c3)c([N+](=O)[O-])c2)c1 (centres undefined),91.3% (inactive)
7,O=[N+]([O-])c1cn(-c2nc(-c3ccco3)cc(C(F)(F)F)n2)cn1,92.9% (inactive)
8,CC(C)(O)C#Cc1ccc(C(=O)Nc2ccc3c(c2)OCO3)s1,98.5% (inactive)
9,CC1(C)OC(=O)C(=Cc2ccc[nH]2)C(=O)O1,93.5% (inactive)
10,Cc1ccccc1Cn1cc(NC(=O)c2noc(C(C)C)c2[N+](=O)[O-])cn1,99.4% (inactive)
11,Cc1ccc(C2=NCCn3c2c2ccccc2[n+]3[O-])cc1,95.3% (inactive)
12,O=S(=O)(c1ccc(Oc2ccc3oc4ccccc4c3c2)nc1)N1CCCC1,90.8% (inactive)
13,O=c1[nH][nH]c(-c2ccccc2O)c1C(C[N+](=O)[O-])c1cccc(Cl)c1 (centres undefined),94.3% (inactive)
14,Cc1ccc(NCCC(=O)c2ccc(Br)cc2)cc1,93.9% (inactive)
15,Cc1ccc(C(=O)n2c(N)nc3ccccc32)cc1,87% (inactive)
16,COc1ccc(N/C=C/c2nc(SC)nnc2C)cc1,92.8% (inactive)
17,O=C(c1cc([N+](=O)[O-])ccc1N1CCOCC1)N1CCN(S(=O)(=O)c2cc(Cl)ccc2Cl)CC1,88.9% (inactive)
18,COc1ccc(N2CCN(C(=O)c3cc4c(C)nc5ccccc5c4o3)CC2)cc1,88.9% (inactive)
19,CN(CC(=O)Nc1ccc(OC(F)(F)F)cc1)C(=O)/C=C/c1cc2c(cc1[N+](=O)[O-])OCO2,85.5% (inactive)
20,CC(=O)c1ccc(NC(=O)c2cc(CC(C)C)on2)cc1,96.5% (inactive)
21,CCOC(=O)CSc1nc(N)c(C(=O)Nc2ccc(N(C)C)cc2)s1,94.7% (inactive)
22,CCOc1ccc(NC(=O)N(C2CCCCC2)C(C)c2ccncc2)cc1 (centres undefined),92.1% (inactive)
23,CCCc1ccc(OCc2ccccc2)c2c(=O)cc(C(=O)OCC)oc12,99.7% (inactive)
24,O=C(Nc1cccnc1Cl)c1cc(-c2ccco2)on1,98.9% (inactive)
25,Cc1cc(C)n(-c2ccc(C(=O)Oc3ccc4c(c3)OCO4)cc2)n1,101% (inactive)
26,COc1ccc(-c2nsc3c(N4CCCCC4C)ncnc23)cc1 (centres undefined),88.7% (inactive)
27,Cc1ccc(N/C=C2\C(=O)C3(C)CCC2C3(C)C)cc1C (centres undefined),99.7% (inactive)

row,SMILES,viability
1,O=C(CCC(=O)OCc1ccc(C(=O)Oc2ccc(Cl)cc2)cc1)Nc1ccccc1,86.8% (inactive)
2,COc1ccccc1OC(=O)c1ccc(S(=O)(=O)N(C)C)cc1,98.2% (inactive)
3,CSc1ccc(CNC(=O)c2ccc(NC(=O)C3=CSCCO3)cc2)cc1,87.8% (inactive)
4,CCC1(c2ccccc2)NC(=O)N(CC(=O)Nc2ccc(S(=O)(=O)NC3=NCCCCC3)cc2)C1=O (centres undefined),104% (inactive)
5,CC(=O)/C(=N\Nc1ccc(C)cc1)N1CCOCC1,86.2% (inactive)
6,O=[N+]([O-])c1ccc(CN2CCN(c3ccc(Cl)cc3)CC2)o1,100% (inactive)
7,C[N+](C)(CCCCCC[N+](C)(C)CCCN1C(=O)c2cccc3cccc(c23)C1=O)CCCN1C(=O)c2cccc3cccc(c23)C1=O,96.7% (inactive)
8,CCOC(=O)C1CCN(CC(O)COc2ccc(C(C)(C)CC)cc2)CC1 (centres undefined),89.2% (inactive)
9,O=C(c1ccccc1)c1nn(-c2ccc(Cl)cc2)cc1C(=O)c1cc2ccccc2oc1=O,82.4% (inactive)
10,COc1c[nH]n(C2CCCCC2)c(=O)c1=O,81.8% (inactive)
11,CCOc1ncccc1C(=O)OCC(=O)N1CCc2ccccc21,99.6% (inactive)
12,CS(=O)(=O)c1ccc([C@@H](O)[C@@H](CF)NC(=O)C(Cl)Cl)cc1,81.2% (inactive)
13,O=C(O)Cc1c[nH]c2ccc(O)cc12,97.3% (inactive)
14,Cc1ccc(-c2cn3cccnc3n2)cc1NC(=O)c1ccc(Br)o1,96.1% (inactive)
15,O=C(CSC1=NC(=O)C(c2ccccc2)C(=O)N1)Nc1ccccc1Cl (centres undefined),101% (inactive)
16,CCOC(=O)CSc1ccc(C(=O)Nc2ccc(OC)cc2)cn1,90.3% (inactive)
17,O=C(Nc1nc2nc(-c3ccccc3)cc(=O)n2[nH]1)c1ccccc1,93.5% (inactive)
18,O=C1N=C(N2CCC(Cc3ccccc3)CC2)S/C1=C/c1cn[nH]c1-c1ccccc1,91% (inactive)
19,C=CCSc1n[nH]c(-c2ccc(OCCCC)cc2)n1,84.6% (inactive)
20,Cc1ccc2nc(SCC(=O)Nc3ccc4c(c3)CCC4)[nH]c2c1,88.9% (inactive)
21,CCOC(=O)c1c(C)[nH]c(N=Nc2ccc(OC)cc2)c1C,86.4% (inactive)
22,O=C(CSCc1ccc([N+](=O)[O-])cc1)N/N=C/c1ccncc1,95.2% (inactive)
23,CCOC(=O)COc1ccc(S(=O)(=O)NCCC2=CCCCC2)cc1,94.7% (inactive)
24,O=c1oc2ccccc2c2c1nc(C(F)(F)F)n2-c1ccccc1,97.6% (inactive)
25,CCOC(=O)c1cn[nH]c1N,98.8% (inactive)
26,CCCCc1ccc(NC(=S)N2CCN(c3ncccn3)CC2)cc1,101% (inactive)
27,CC(C)OC(=O)c1ccc(COC(=O)c2cnccn2)cc1,91.4% (inactive)
